Laboratory results from PubChem BioAssay (NCATS).
Inconclusive results are not listed. Unmarked numbers belong to inactive results. Active and inactive are the calls of the source. Calls follow the shape of the dose curve; as a rule, active = well fitted inhibition curve with a large enough effect; inconclusive = small, poorly fitted or top-dose-only effect; inactive = no such curve, though single readings can be large or run the other way.
% is scaled to controls: 0 for no effect and ±100 for the full control effect; potency is read from the fitted curve at half-maximal effect.

These molecules were tested against Retinal dehydrogenase 2 (Homo sapiens) (UniProt O94788) (assay: qHTS for Inhibitors of the Aldehyde Dehydrogenase Family (ALDH1A2) Confirmation screens (AID 2061314; also: nearly all actives have a fitted effect of over 65% in size)). Conditions: ALDH1A2 enzyme inhibition qHTS confirmation; series mostly up to 45.9 µM; activity, negative = inhibition: at the top concentration.
For `N#Cc1cc2c(=O)n3ccccc3nc2n(-c2nnc(SCc3ccc(F)cc3)s2)c1=O`, the “activity, negative = inhibition” value was -28.4%. With `CCc1ccc(C(=O)c2cnc3ccc(C)cc3c2S(=O)(=O)c2ccc(OC)cc2)cc1` the “activity, negative = inhibition” value was -15.4%. With `CCN(C(=O)c1sc2nc3n(c(=O)c2c1C)CCCCC3)c1ccccc1F` the “activity, negative = inhibition” value was -11.9%. For `COc1ccc(CC(=O)N2CCC3(CC2)CN([S+](=O)([O-])c2ccccc2)CCO3)cc1`, the “activity, negative = inhibition” value was -0.823%. `COc1ccc(-c2nc(CNS(=O)(=O)c3cccc(F)c3)cs2)cc1` was tested, and the Potency was 5.76 µM (active). For `O=C(c1nccc2ccccc12)N1CCc2nc3cc[nH]n3c(=O)c2C1`, the “activity, negative = inhibition” value was 3.35%. `CCOc1ccc(S(=O)(=O)N2CCN(c3ccccc3)CC2)cc1C(N)=O` was tested, and the “activity, negative = inhibition” value was -7.12%. `CC(C)OCCCNC(=O)CN1C(=O)COc2ccc(S(=O)(=O)N3CCOCC3)cc21` was tested, and the “activity, negative = inhibition” value was -15%. In the case of `O=C(Nc1ccc(O)cc1)c1cccc(S(=O)(=O)N2CCOCC2)c1`, the “activity, negative = inhibition” value is reported as -3.2%. With `CN1C(=O)c2cccn2CC1CNC(=O)c1cccc2nccnc12` (stereo not given) the “outcome” value was “inactive”. `COc1ccc(S(=O)(=O)NCC(c2ccco2)N2CCOCC2)cc1C` (stereo not given) was tested, and the “activity, negative = inhibition” value was -11.5%. With `NS(=O)(=O)c1ccc(-n2nc(-c3ccncc3)nc2C2CCOC2)cc1` (stereo not given) the “activity, negative = inhibition” value was -18.6%. With `O=S(=O)(Nc1ccc(OC(F)(F)F)cc1)c1ccc(N2CCCCS2(=O)=O)cc1` the “activity, negative = inhibition” value was -17.4%. `O=C(CC1N=C2c3ccccc3N=C(SCc3cccc(F)c3)N2C1=O)NCc1cccs1` (stereo not given) was tested, and the “activity, negative = inhibition” value was -22.8%. In the case of `CNC(=O)[C@H]1C[C@H](Oc2cccnc2)CN1C(=O)Cc1ccccc1`, the “activity, negative = inhibition” value is reported as 1.6%. `Cc1ccccc1NC(=O)CSc1nc2ccccc2c2nc(CCn3cncc3C)nn12` was tested, and the “activity, negative = inhibition” value was -6.79%. With `COc1cc(C(=O)NCC(c2ccco2)S(=O)(=O)c2ccccc2)cc(OC)c1OC` (stereo not given) the “outcome” value was “inactive”. With `COC(=O)c1ccccc1NC(=O)CCCS(=O)(=O)c1nc(-c2ccccc2OC)cc(C(F)(F)F)n1` the “activity, negative = inhibition” value was -38.2%. `CCOc1ccc(CNC(=O)C2CCCCN2S(=O)(=O)c2ccc(F)cc2)cc1OC` (stereo not given) was tested, and the “activity, negative = inhibition” value was -15.4%. In the case of `CC(C)NS(=O)(=O)c1ccc(OCC(=O)N2CCN(c3cccc(Cl)c3)CC2)cc1`, the “activity, negative = inhibition” value is reported as -40%. With `Cc1ccc(-n2c(SCc3ccccc3C)nc3[nH]ncc3c2=O)cc1C` the “activity, negative = inhibition” value was -17.1%. `COCC1CN(Cc2ccc(C(F)(F)F)cc2)CC12CCNCC2` (stereo not given) was tested, and the “activity, negative = inhibition” value was -16.7%. With `CN(CC1(CO)CC1)c1nccc(CCC(F)(F)F)n1` the “activity, negative = inhibition” value was 0.843%. For `CCc1nn2c(=O)c(S(=O)(=O)Nc3ccc(Br)cc3F)c(C)nc2s1`, the “activity, negative = inhibition” value was -11.6%. For `CCOCc1cc(CN2CCN(c3cccc(C(F)(F)F)c3)CC2)c(O)c2ncccc12`, the “activity, negative = inhibition” value was -10.1%. `Cc1ccc(CCNC(=O)c2c(C)oc3nc(C)nc(N4CCOCC4)c23)cc1` was tested, and the “activity, negative = inhibition” value was -16.9%. In the case of `COc1ccc(NS(=O)(=O)c2ccc3[nH]c(=O)ccc3c2)cc1OC`, the “outcome” value is reported as “inactive”. With `CCCc1cnc2c(c1SCC(=O)N(C)c1ccccc1)c(=O)n(C)c(=O)n2C` the “activity, negative = inhibition” value was -14.3%. For `Fc1cc(F)cc(Cc2nc3nccc(-c4cccnc4)n3n2)c1`, the “activity, negative = inhibition” value was -19.3%. For `Cc1oc2ncnc(N3CCOCC3)c2c1C(=O)NCc1ccc(Cl)cc1`, the “activity, negative = inhibition” value was -9.13%. `O=C1COCCN1C1CCN(S(=O)(=O)c2cccc(C(F)(F)F)c2)CC1` was tested, and the “activity, negative = inhibition” value was -17.2%. For `CC(C)Oc1ccc(CNC(=O)C2CCCCN2S(=O)(=O)c2ccc(F)cc2)cc1` (stereo not given), the “outcome” value was “inactive”. In the case of `O=C(COc1ccccc1-c1nc(-c2ccccc2)no1)Nc1ccc([N+](=O)[O-])cc1`, the “activity, negative = inhibition” value is reported as -5.98%. For `CC(=O)c1cccc(NC(=O)c2ccc(Cl)c(S(=O)(=O)N3CCOCC3)c2)c1`, the “activity, negative = inhibition” value was -2.25%. For `COc1ccc(OC)c(NC(=O)CSc2nnc3ccc4ccccc4n23)c1`, the “activity, negative = inhibition” value was -14.7%. `COc1ccccc1Cc1nc2ccccc2nc1SCC(=O)Nc1c(C)cccc1C` was tested, and the “activity, negative = inhibition” value was -19.1%. For `COc1ccccc1C(=O)Nc1cc(-c2cccc(Br)c2)nn1-c1ccccc1`, the “activity, negative = inhibition” value was -27.6%. In the case of `Cc1ccc(-n2c(-c3cccc(C)c3)nc3c(cnn3-c3ccccc3)c2=O)cc1`, the “activity, negative = inhibition” value is reported as -10.2%. With `COCCn1cnnc1CN(C)C(=O)c1ccc2nc(C)cn2c1` the “activity, negative = inhibition” value was 3.67%. With `COc1cccc(-c2nn(-c3ccccc3)c(OC(C)=O)c2-c2ccc(NC(=O)C3CCCC3)cc2)c1` the “activity, negative = inhibition” value was -11%.
